# The list is not random: actives were taken first. Their share in the collection is about 3.5%.
# Mtb UGM inh: M. tuberculosis UGM enzyme inhibitors, primary screen, biochemical, fluorescence polarization, single point; UDP-galactopyranose mutase (Mycobacterium tuberculosis (strain ATCC 25618 / H37Rv)), …; inhibition, % at 10 µM; AID 504406, 2011; 320,000 compounds, 0.06% hits; purified UGM, fluorescence polarization probe displacement; in the data active means inhibition above about 10%, passing the limit was not always enough
# Mtb FBA inh: Mtb FBA enzyme inhibitors, primary screen, biochemical, fluorescence, strain H37Rv. Fructose-bisphosphate aldolase (Mycobacterium tuberculosis (strain ATCC 25618 / H37Rv)), …. purified M. tuberculosis FBA, fluorescence read-out. inhibition, % at 1 µM. 360,000 compounds, 2.3% hits;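 further: 0% = vehicle and 100% = reference inhibitor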
# Target sequence (P9WQA3 whole entry, looked up): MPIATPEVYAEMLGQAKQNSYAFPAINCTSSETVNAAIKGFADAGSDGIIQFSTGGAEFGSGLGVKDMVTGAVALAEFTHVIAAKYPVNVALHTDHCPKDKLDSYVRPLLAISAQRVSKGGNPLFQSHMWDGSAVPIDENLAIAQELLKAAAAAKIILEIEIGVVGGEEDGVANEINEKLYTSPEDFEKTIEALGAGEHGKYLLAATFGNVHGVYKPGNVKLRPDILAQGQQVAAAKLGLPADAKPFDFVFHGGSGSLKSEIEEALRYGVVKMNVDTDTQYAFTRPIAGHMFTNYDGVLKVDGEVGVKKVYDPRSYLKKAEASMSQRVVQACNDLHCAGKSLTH
# Rv3671c inh: Rv3671c serine protease inhibitors, primary screen, biochemical, fluorescence polarization, M. tuberculosis H37Rv | inhibition, % at 5.96 µM | AID 2606, 2010 | P9WHR9 | 320,000 compounds, 0.048% hits; in the data active means inhibition above about 38%;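 further: extracellular domain of Rv3671c used as enzyme; 0% = enzyme with DMSO and 100% = no enzyme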
# GDH-TPI counter-1: GDH-TPI coupling enzyme inhibitors, primary screen, artefact control for M. tuberculosis FBA inhibitor project, biochemical, absorbance, full deck; GDH-TPI coupled enzyme counterscreen, NADH absorbance; inhibition, % at 4.8 µM; 360,000 compounds, 1.2% hits; in the data active means inhibition above about 30%;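 further: 0% = DMSO wells and 100% = wells lacking the enzyme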
# Mtb FBA confirm: M. tuberculosis aldolase blockers, biochemical, fluorescence, strain H37Rv, confirmation; shares compounds with Mtb FBA inh; inhibition, % at 1 µM; 5,600 compounds, 78% hits; AID 651616, 2012; purified M. tuberculosis FBA, fluorescence read-out;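 further: 0% = vehicle wells and 100% = reference inhibitor wells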
# GDH-TPI counter-2: GDH-TPI coupling enzyme inhibitors, artefact control for M. tuberculosis FBA inhibitor project, biochemical, fluorescence, high throughput | shares compounds with Mtb FBA inh | inhibition, % at 1 µM | AID 652141, 2013 | 5,600 compounds, 81% hits | GDH-TPI coupled enzyme counterscreen; in the data active means inhibition above about 10%
# * marks the source's active call; other numbers are inactive results; / = no result given; + = active, no number. Unless noted, no stated cut-off is given here; in the data, active means inhibition above about 27%; inactive means the rest.
SMILES,Mtb UGM inh,Mtb FBA inh,Rv3671c inh,GDH-TPI counter-1,Mtb FBA confirm,GDH-TPI counter-2
Cc1c(C)c2ccc(OCC(=O)N3CCN(C(=O)C4COc5ccccc5O4)CC3)cc2oc1=O (configuration not stated),-1,66*,-7,13,29*,17*
CCCCCCN1C[C@@H](n2cc(C3CC3)nn2)[C@H](O)C[C@@H]1c1ccccc1,/,1,/,16,/,/
COc1cc(OC)c(/C=N/NC(=O)c2ccc(Cn3nc([N+](=O)[O-])cc3C)cc2)c(OC)c1,-3,/,-1,/,/,/
Cc1c(C)c2ccc(OCC(=O)N[C@@H](Cc3ccccc3)C(=O)O)cc2oc1=O,2,77*,-2,12,95*,81*
COc1cc2c(cc1NC(=S)Nc1ccccc1C)oc1ccccc12,0,111*,4,36*,56*,43*
COc1ccc(-n2c(N)c(C(=O)NCc3ccco3)c3nc4ccccc4nc32)cc1,-1,98*,-5,32*,44*,41*
O=C(CCn1cnc2ccccc2c1=O)Nc1cccc(Cl)c1,-1,-4,-5,-3,/,/
CCOC(=O)C1=CCC(c2ccc(Cl)cc2)N(S(=O)(=O)c2ccc(C)cc2)C1 (configuration not stated),/,2,/,/,/,/
COc1cccc2c(=O)c3c(oc12)CCCC3,/,45*,/,6,131*,94*
CCc1nn(CC(=O)NCCCc2ccccc2)c(=O)c2cc3c(OC)cccc3n12,-1,12,-2,-8,/,/
O=C(Nc1ccnn1C1CCN(CCCc2ccccc2)CC1)c1cccc(F)c1,-2,4,10,-5,/,/
Cc1cc(=O)oc2cc(OCC(=O)N3CCC(C(N)=O)CC3)ccc12,1,27*,-11,20,+,+
COC(=O)CC(=O)CSc1nc2c(cc1C#N)CCCCC2,-1,39*,11,16,141*,98*
COc1ccc(-c2cn3cc(C)ccc3n2)cc1F,-1,37*,-3,8,77*,65*
CC(C)(C)C(=O)N1Cc2cc(-c3ccccc3)ccc2-n2nncc2C1,/,1,/,/,/,/
CCSc1nc(N)c2c3c(sc2n1)CN(C)CC3,-1,/,-1,/,/,/
COCCNC(=O)C(C#N)c1nc2ccccc2nc1N1CCCCCC1 (configuration not stated),3,37*,-3,19,-4,-4
Cc1c(NC(=O)c2cc(Br)ccc2Cl)cccc1-n1cnnn1,1,1,1,2,/,/
O=S(=O)(Nc1cccc(-c2cn3c(n2)SCC3)c1)c1cccs1,1,32*,-19,0,98*,96*
Nc1nc(SCC(=O)Nc2ccc(S(N)(=O)=O)cc2)n[nH]1,0,1,1,7,/,/
Oc1ccc(C=Nc2cccc3ccccc23)c(O)c1,-2,62*,-7,9,132*,122*
N#CCc1nc(-c2cc3ccccc3oc2=O)cs1,1,77*,-8,12,197*,155*
CCCCS(=O)(=O)Nc1ccc(C)cn1,2,41*,-1,-1,+,+
O=c1c(-c2ccc(Cl)cc2)coc2c(CN3CCCCC3)c(O)ccc12,3,27*,-3,12,2,0
Clc1cncc(Cl)c1NNc1c2ccccc2nc2ccccc12,1,39*,-4,3,81*,66*
SMILES,Mtb UGM inh,Mtb FBA inh,Rv3671c inh,GDH-TPI counter-1,Mtb FBA confirm,GDH-TPI counter-2
COc1ccc(OC)c(NC(=O)C2(C)CCN2CCOc2ccccc2)c1 (configuration not stated),/,0,/,17,/,/
COc1cc(C(=O)Nc2ccc(OCC(=O)N3CCOCC3)cc2C)cc(OC)c1OC,-5,1,-20,11,/,/
COc1ccc2cc(C(=O)O)ccc2c1,-1,5,8,10,/,/
COc1ccc(-c2cc(C(F)(F)F)nc(SCC(=O)NCCCN3CCOCC3)n2)cc1,-5,34*,-6,11,111*,84*
CC(=O)c1sccc1NC(=O)CC(C)(C)CC(=O)O,0,0,1,1,/,/
COc1ccc(N2C3=C(C(=O)CC(C)(C)C3)C(c3ccccc3OC)C3=C2CC(C)(C)CC3=O)cc1,-1,50*,-3,-2,76*,60*
Cc1ccc(NC(=O)c2ccc(S(=O)(=O)NCc3cccnc3)cc2)c(C)c1,-2,0,-2,5,/,/
CC(C)(C)c1ccc(O)c(N=Cc2c(O)ccc3ccccc23)c1,2,-6,-7,6,/,/
COc1ccc2c(O)c(-c3c(C)cc(C)cc3C)c(=O)[nH]c2c1,2,46*,-4,17,-6,-7
Cc1cccc(C(=O)N/N=C/c2ccccn2)c1,-1,0,0,-1,/,/
CCCCOc1ccc(C(=O)N2CCN(c3ccc(N4CCOCC4)nn3)CC2)cc1,0,30*,2,5,7,-6
O=C(O)c1ccccc1-c1ccccc1C(=O)Nc1ccc(-c2nc3cc(Cl)ccc3o2)cc1,0,25,-19,30,/,/
COc1ccc(C(=O)C2CCCN(Cc3ccc4nonc4c3)C2)c(OC)c1 (configuration not stated),0,57*,-2,3,153*,135*
COc1ccc(C(=O)C2CCCN(Cc3ccc4nonc4c3)C2)cc1OC (configuration not stated),1,-7,0,11,/,/
COc1ccc(-c2csc(-c3ccc(C(=O)O)cc3)n2)cc1,5,49*,-4,22,58*,43*
c1ccc(-c2nc3ccccc3o2)nc1,-1,29*,6,-5,7,1
CN(CC1COc2ccccc2O1)C(=O)CSc1ncccn1 (configuration not stated),0,-1,-9,6,/,/
Nc1ncccc1C(=O)OCC(=O)NC1CCCCCC1,3,33*,-16,11,56*,43*
CCN(CC)C(=O)CSc1nc2c(c(-c3cccnc3)c1C#N)CCCC2,0,1,5,1,/,/
CC(C)OC(=O)c1cc2c(ccn2-c2ccc(F)cc2)n1CC(=O)N1CCN(C(=O)c2ccco2)CC1,2,36*,4,13,+,+
COc1ccc(N2CCc3c(C)nc4c(OC)cccc4c32)cc1,0,1,8,11,/,/
COc1ccc(C(=O)/C=C/Nc2ccc([N+](=O)[O-])cc2C)cc1OC,3,88*,0,13,83*,75*
O=C(NNC(=O)c1nn(-c2ccc(F)cc2)ccc1=O)c1ccc(Cl)cc1,0,2,1,15,/,/

# Compound activity as filed in PubChem BioAssay.
